Screens deposited in PubChem BioAssay by National Center for Advancing Translational Sciences (NCATS).
Only some compounds are listed: those with a hit (about 19% of all), similar ones and a draw of the others.
IL1B secr inh = qHTS for Inhibitors of Inflammasome Signaling: IL-1-beta AlphaLISA Primary Screen | THP-1 LPS/ATP IL-1B secretion, AlphaLISA, 16 h; active compounds read low | activity change, % at 57.5 µM | 360,000 compounds, 4.7% hits | AID 743279, 2014; in the data active = activity change below about -50%; inconclusive = mostly about -30% to -49%
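THP-1 cells pretreated 1 hr with compounds (up to 57.5 uM final), then stimulated with LPS (250 ng/mL final) plus ATP (1.25 mM final); secreted IL-1B measured by AlphaLISA after 16 hr, decreased signal indicating inhibition.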
DT40 TDP1 CPT = qHTS for Inhibitors of human tyrosyl-DNA phosphodiesterase 1 (TDP1): qHTS in cells in presence of CPT. chicken DT40 Tdp1-/-;hTDP1 cells + 20 nM CPT, ATP luminescence, 48 h. Potency, µM (titrated, usually from 46.2 µM), inactives show at the highest dose activity change, negative = growth inhibition, most hits filed as inhibitors. 420,000 compounds, 12% hits; note: potency is the fitted concentration of half-maximal effect; nearly all actives have a fitted effect of over 55% in size
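Chicken DT40 Tdp1-/- cells stably complemented with human TDP1 were seeded at 400 cells/well in medium containing 20 nM camptothecin, exposed to pin-transferred compounds, and grown at 37 °C for at least 48 hr. Viability was read as ATP luminescence.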
ELG1 repair inh = qHTS screen for small molecules that inhibit ELG1-dependent DNA repair in human embryonic kidney (HEK293T) cells expressing luciferase-tagged ELG1. HEK293T ELG1-luciferase reporter, luminescence, 16 h; DNA damage induced by 5-fluorouridine. Potency, µM (doses to about 46.1 µM), for inactives: at the highest dose activity change, negative = inhibition, actives largely listed as inhibitors. 330,000 compounds, 2.3% hits; note: potency is the fitted concentration of half-maximal effect; nearly all actives have a fitted effect of over 55% in size
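Quantitative HTS, concentration-response format. 2,000 cells/well co-treated with 5-fluorouridine and compound, 16 hr in 5% CO2 at 37 °C; ONE-Glo luminescence read after 30 min.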
HT1080-NT tox = qHTS for induction of synthetic lethality in tumor cells producing 2HG: qHTS for the HT-1080-NT fibrosarcoma cell line | HT-1080-NT fibrosarcoma viability, CellTiter-Glo ATP luminescence, 48 h | Potency, µM (top dose mostly 46.1 µM), without a hit: at the top dose activity, negative = less viability, most hits filed as cytotoxic | 360,000 compounds, 1.6% hits | AID 686970, 2013;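 note: NT is the 2HG producing partner of a matched IDH1 knockdown line; potency is the fitted concentration of half-maximal effect; 0% = DMSO-treated cells and -100% = media-only wells without cells; nearly all actives have a fitted effect of over 55% in size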
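HT-1080-NT fibrosarcoma cells (2HG-overproducing), 750 cells/well in RPMI with 5% FBS, dosed after 2 h and incubated 48 h at 37C. CellTiter-Glo luminescence normalized to DMSO and no-cell wells; concentration-response curves fitted and classed.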
TDP1 cell noCPT = qHTS for Inhibitors of human tyrosyl-DNA phosphodiesterase 1 (TDP1): qHTS in cells in absence of CPT; DT40 Tdp1-/- hTDP1 cells, no CPT, ATP luminescence, 48 h; Potency, µM (top dose mostly 46.2 µM), for inactives: at the highest dose activity change, negative = growth inhibition, most hits filed as inhibitors; 420,000 compounds, 15% hits; AID 686978, 2013; note: potency is the fitted concentration of half-maximal effect; nearly all actives have a fitted effect of over 55% in size
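Luminescent ATP content (CellTiter-Glo) served as the growth readout. Knockout chicken DT40 cells expressing human TDP1 were exposed to compounds without camptothecin for a minimum 48 hr at 37 °C.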
HT1080 IDH1KD tx = qHTS for induction of synthetic lethality in tumor cells producing 2HG: qHTS for the HT-1080-IDH1KD cell line | Potency, µM (series often up to 46.1 µM), without a hit: top-dose activity, negative = toxicity, hits mostly cytotoxic | 360,000 compounds, 2% hits | AID 686971, 2013 | HT-1080 IDH1 knockdown viability, ATP luminescence, 48 h;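 note: potency is the fitted concentration of half-maximal effect; 0% = DMSO wells and -100% = cell-free medium wells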
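Knockdown cells (IDH1KD HT-1080) received compounds 2 h after plating at 750 cells/well and were kept 48 h at 37 °C in 5% FBS RPMI. A CellTiter-Glo luminescence read gave % activity for curve fitting.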
The depositor's hits bear a star; i = inactive; ? = inconclusive; . = no result shown. Unless noted, calls come from the whole dose curve; as a rule, active = well fitted curve in the direction sought with a large enough effect; inconclusive = small, poorly fitted or top-dose-only effect, or another doubt; inactive = no such curve, though single readings can be large; an effect the other way counts as inactive or inconclusive. Unless noted, % is set by controls: 0 for no effect and ±100 for the full control effect.

SMILES | IL1B secr inh | DT40 TDP1 CPT | ELG1 repair inh | HT1080-NT tox | TDP1 cell noCPT | HT1080 IDH1KD tx
COc1cc(NC(=O)CN2CCN(c3ccccc3O)CC2)c(C)cc1[N+](=O)[O-] | 0 | 12µM* | 21µM* | -3% | ? | -5%
COc1ccc(NCc2nnc(SCc3ccc(Cl)cc3)n2-c2ccccc2)cc1 | -53* | ? | ? | ? | 18µM* | -25%
CCOC(=O)C1(Cc2cccc(F)c2)CCN(C2CCOCC2)CC1 | -13 | -4% | 12% | 9% | -9% | 17%
CCCCCCN1C[C@@H](O)[C@H](n2cc(COC(=O)c3ccccc3)nn2)C[C@@H]1c1ccc(C)cc1 | 18 | 21µM* | . | 3% | 21µM* | 2%
CCC(C)NC(=O)CN(c1ccc(Cl)c(Cl)c1)S(C)(=O)=O (stereo not drawn) | -6 | -28% | 0% | 20% | 1% | 1%
CCOC(=O)c1ccc(NC(=O)c2ccc3c(c2)C(=O)N(Cc2cccnc2)C3=O)cc1 | 3 | -10% | 5% | 11% | -3% | 8%
CCOC(=O)[C@]12CCCC=C1N(Cc1ccco1)C(=O)[C@H](CC(=O)NCCC(C)C)C2 | 18 | ? | . | 20% | 16µM* | 7%
CN(C)c1ccc(-c2sc(Nc3ccccc3)n[n+]2-c2ccc(F)cc2)cc1 | 44 | ? | ? | -2% | ? | -4%
Cc1ccc(Nc2nc(N)c([N+](=O)[O-])c(N3CCC(C)CC3)n2)cc1C | -80* | ? | ? | 10% | ? | 3%
CCCCCCN1Cc2ccccc2C1 | 0 | 1% | -1% | 12% | -20% | 4%
O=C(CCc1ccccc1)NCc1nc2cccnc2n1Cc1ccc(F)cc1 | . | -24% | . | . | ? | .
Cc1cccc(OCC(=O)Nc2c(C(=O)N3CCN(c4ccccc4F)CC3)oc3ccccc23)c1 | . | ? | . | . | 18µM* | .
S=C(Nc1cccc(Cl)c1)Nc1cccc2cnccc12 | ? | 16µM* | ? | -8% | 18µM* | -13%
O=C(Cc1csc(N2CCOCC2)n1)N/N=C/c1ccc(O)c(O)c1O | -6 | ? | 13µM* | -5% | ? | -5%
O=C(COc1ccc(Cl)cc1Br)Nc1cccc(S(=O)(=O)N2CCCC2)c1 | ? | ? | -14% | -19% | ? | -3%
O=C(Nc1ccc2nc(SCC(=O)N3CCOCC3)sc2c1)c1ccccc1Cl | . | ? | . | . | 18µM* | .
Cc1onc(-c2ccccc2)c1C(=O)Nc1ccc(Cl)c(S(=O)(=O)N2CCOCC2)c1 | -3 | -29% | -26% | -12% | 0% | -1%
CCN1C(=O)[C@@H]2[C@@H](c3ccc(-c4ccc(C(C)=O)cc4)c(OC)c3)N3CCC[C@@]3(C(=O)OC)[C@@H]2C1=O | -14 | ? | ? | 0% | ? | 0%
COC(=O)c1ccc(Oc2nc(Nc3ccc(C)c(C)c3)nc(N(C)C)n2)cc1 | ? | 11µM* | 21µM* | ? | 18µM* | ?
CCc1nc2ccc(C(=O)NCCOc3ccc(OC)cc3)cn2c1N(C)C(=O)COc1ccccc1 | -3 | ? | . | 4% | 4% | 0%
CCOc1ccc(-n2c(/C=C/c3cccc(F)c3)nc3cc(OC)c(OC)cc3c2=O)cc1 | . | 9.2µM* | . | . | 9.2µM* | .
COc1ccc(OC)c(CNC(=O)c2nn(C)c3c2CSc2ccccc2-3)c1 | . | 21µM* | . | . | ? | .
Cc1cc(NC(=O)COc2coc(CN3CCN(c4ccc(F)cc4)CC3)cc2=O)no1 | 5 | -24% | -6% | 8% | 0% | 0%
CCc1nc(SCC(=O)Nc2ccc(N(CC)CC)cc2)n[nH]1 | 18 | -7% | . | 12% | -10% | 7%
COc1cccc(C(=O)NCCS(=O)(=O)N2CCc3ccccc3C2)c1 | 19 | 4% | 0% | 6% | 5% | -2%
SMILES | IL1B secr inh | DT40 TDP1 CPT | ELG1 repair inh | HT1080-NT tox | TDP1 cell noCPT | HT1080 IDH1KD tx
COc1c([N+](=O)[O-])ccc(N)c1N | . | -18% | . | . | -21% | .
Cc1ccc(-c2cc(C(=O)N(C)Cc3cnn(C)c3C)c3cc(Br)ccc3n2)cc1 | 24 | 7.3µM* | 5.8µM* | -6% | 10µM* | -12%
COc1cccc(C(=O)Nc2ccc3nc(N4CCC(C)CC4)cc(C)c3c2)c1 | . | 12µM* | . | . | 21µM* | .
c1ccc(-c2ccccc2OCCCN2CCOCC2)cc1 | -1 | -21% | 0% | 4% | -28% | -2%
CC(C)[C@H](NC(=O)[C@@H]1Cc2ccccc2CN1C(=O)OC(C)(C)C)C(=O)NCC1CCC(C(=O)O)CC1 (stereo partly drawn) | -5 | -8% | 9% | 7% | 31% | 4%
CCC(=O)NC(=S)Nc1cccc(NC(=O)c2ccccc2)c1 | -5 | 6% | ? | -13% | 2% | 1%
CCCCCCCCN1C(=O)[C@H](CC(=O)N2CCN(C(=O)C3CC3)CC2)C[C@@]2(C(=O)OC)CCCCC=C12 | -51* | ? | . | ? | 16µM* | ?
Cc1cccc(NC(=S)N=Nc2c(O)n(CN3CCOCC3)c3ccccc23)c1C | 36 | 5.8µM* | ? | -13% | 5.8µM* | -25%
O=C(CSc1nc2ccccc2nc1SCC(=O)N1CCCCC1)N1CCCCC1 | -59* | 16µM* | 16µM* | ? | ? | -26%
CCc1cc(=O)oc2c3c(cc(OCC(=O)NCc4ccco4)c12)OC(C)(C)CC3 | 0 | ? | ? | -8% | ? | -6%
O=C(Cc1ccc([N+](=O)[O-])cc1)N/N=C/c1ccccc1F | -10 | -22% | -11% | 1% | 14% | -2%
CCOC(=O)c1ccccc1NC(=O)c1ccc2c(Cl)c3c(nc2c1)CCC3 | . | 0% | . | . | 2% | .
CN(C)NC(=S)Nc1ccc(S(=O)(=O)N2CCCCC2)cc1 | 4 | 20% | -6% | -16% | ? | -2%
